Results as given in PubChem BioAssay (NCATS).
Results filed as inconclusive are left out. Active and inactive are the calls of the source. Calls come from the whole dose curve; as a rule, active = well fitted inhibition curve with a large enough effect; inconclusive = small, poorly fitted or top-dose-only effect; inactive = flat fitted curve, though single readings scatter.

How the values were obtained:
Assay in all cases: qHTS profiling for inhibitors of Plasmodium falciparum proliferation (AID 504749); note: nearly all actives have a fitted effect of over 60% in size
Details in all cases: P. falciparum in erythrocytes, SYBR Green DNA, 72 h; series mostly up to 28.7 µM
CP305 = test system: CP305
Method in brief: (§1)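 Readout was DNA-dye fluorescence from lysed cultures, ex 485/em 535 nm. Parasitized red cells had grown 72 h with compound; data scaled between 0.29 uM artemisinin and DMSO wells and corrected using vehicle-only plates.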

CP315 = test system: CP315
Method in brief: as §1

CP325 = test system: CP325
Method in brief: as §1

CP329 = test system: CP329
Method in brief: as §1

CP335 = test system: CP335
Method in brief: as §1

DFO2036 = test system: DFO2036
Method in brief: as §1

DIV14 = test system: DIV14
Method in brief: as §1

DIV17 = test system: DIV17
Method in brief: as §1

DIV30 = test system: DIV30
Method in brief: as §1

Dd2 = test system: Dd2
Method in brief: as §1

ECU = test system: ECU
Method in brief: as §1

FAB9 = test system: FAB9
Method in brief: as §1

GB4 = test system: GB4
Method in brief: as §1

HB3 = test system: HB3
Method in brief: as §1

ICS = test system: ICS
Method in brief: as §1

JCK = test system: JCK
Method in brief: as §1

N140 = test system: N140
Method in brief: as §1

P93_24 = test system: P93_24
Method in brief: as §1

P94_40 = test system: P94_40
Method in brief: as §1

PAD = test system: PAD
Method in brief: as §1

Measured: Potency

CCCCCCCCCCCCCCCCCC(=O)OCC(C)O (stereo not given)
inactive: all assays above

O=c1[nH]c(=O)n([C@H]2C[C@H](O)[C@@H](CO)O2)cc1/C=C/Br
inactive: all assays above

CC1=CCC2CC1C2(C)C (stereo not given)
inactive: all assays above

COc1cc(S(C)=O)ccc1-c1nc2ncccc2[nH]1 (stereo not given)
inactive: all assays above

OCl
inactive: all assays above

O=C(O)[C@H]1CN(C/C=C/P(=O)(O)O)CCN1
inactive: all assays above

O=P(O)(O)OC[C@H]1O[C@](O)(COP(=O)(O)O)[C@@H](O)[C@@H]1O
inactive: all assays above

CCC(C(=O)NC(N)=O)c1ccccc1 (stereo not given)
inactive: all assays above

CN(Cc1ccccc1)Cc1ccccc1
inactive: all assays above

NCCN
inactive: all assays above

COC1=C(OC)C(=O)C(C/C=C(\C)CC/C=C(\C)CC/C=C(\C)CC/C=C(\C)CC/C=C(\C)CC/C=C(\C)CC/C=C(\C)CC/C=C(\C)CC/C=C(\C)CCC=C(C)C)=C(C)C1=O
inactive: all assays above

CC(=O)Oc1cc(C(F)(F)F)ccc1C(=O)O
inactive: all assays above

O=C(O)Cc1nn(Cc2ccc(Br)cc2F)c(=O)c2ccccc12
inactive: all assays above

OC[C@H]1O[C@@H]2O[C@H]3[C@H](O)[C@@H](O)[C@@H](O[C@H]4[C@H](O)[C@@H](O)[C@@H](O[C@H]5[C@H](O)[C@@H](O)[C@@H](O[C@H]6[C@H](O)[C@@H](O)[C@@H](O[C@H]7[C@H](O)[C@@H](O)[C@@H](O[C@H]1[C@H](O)[C@H]2O)O[C@@H]7CO)O[C@@H]6CO)O[C@@H]5CO)O[C@@H]4CO)O[C@@H]3CO
inactive: all assays above

O=P(O)(O)OP(=O)(O)OP(=O)(O)O
inactive: all assays above

O[C@@H]([C@H](O)[C@H](O)CBr)[C@H](O)CBr
inactive: all assays above

CO/N=C(\C(=O)N[C@@H]1C(=O)N2C(C(=O)[O-])=C(C[n+]3cccc4c3CCC4)CS[C@H]12)c1csc(N)n1
inactive: all assays above

[O]=[Bi][O][Bi]=[O]
inactive: all assays above

CC1=CC(=O)NS(=O)(=O)O1
inactive: all assays above

C=Cc1ccc(S(=O)(=O)O)cc1
inactive: all assays above

CS(=O)(=O)OCC(O)C(O)COS(C)(=O)=O (stereo not given)
inactive: all assays above

CN1CCC(OC(=O)C(Oc2ccc(Cl)cc2)Oc2ccc(Cl)cc2)CC1
inactive: all assays above

CC(C)(CO)[C@@H](O)C(=O)NCCC(=O)NCCSSCCNC(=O)CCNC(=O)[C@H](O)C(C)(C)CO
inactive: all assays above

CCc1ncnc2cc(OC)c(OC)cc12
inactive: all assays above

CCCc1ccc(C(=O)O)cc1
inactive: all assays above

Cc1ccccn1
inactive: all assays above

CC(=O)N[C@@H]1C(O[C@H]2O[C@H](C(=O)O)C(O)[C@H](O)[C@H]2O)[C@H](O)[C@@H](CO)O[C@H]1O[C@@H]1C(C(=O)O)O[C@@H](O[C@H]2[C@H](O)[C@@H](CO)OC(O)[C@@H]2NC(C)=O)[C@H](O)[C@H]1O (stereo not given in full)
inactive: all assays above
